Bioassay records (PubChem BioAssay)
Pol beta inh: qHTS Assay for Inhibitors of DNA Polymerase Beta | P06746 | Pol beta primer extension/strand displacement, fluorescence kinetic | Potency, µM (series often up to 114 µM), for the others: at the top dose activity change, negative = inhibition, hits mostly inhibitors | actives 1.3% (n = 340,000) | AID 485314, 2010; also: % is scaled to controls: 0 for no effect and ±100 for the full control effect
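Pol beta (10 nM) was preincubated with compound for 15 min at room temperature. The reaction was then started with 50 nM substrate and read immediately and after a further 10 min at room temperature.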
POLI inh: qHTS for Inhibitors of Polymerase Iota | actives 1% (n = 390,000) | Potency, µM (highest dose often 115 µM), for inactives: at the top dose activity, negative = inhibition, actives largely listed as inhibitors | AID 588590, 2011 | Pol iota fluorescent replication assay, 10 min | DNA polymerase iota (Homo sapiens), Q9UNA4
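Pol iota at 10 nM preincubated 15 min with compounds at room temperature; reaction started with fluorescent substrate, 50 nM final. Fluorescence read kinetically at 0 and 10 min; buffer-only wells as negative control.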
POLK inh: qHTS for Inhibitors of Polymerase Kappa. DNA polymerase kappa (Homo sapiens), Q9UBT6. purified Pol kappa, fluorescent DNA synthesis assay, 10 min. Potency, µM (highest dose often 107 µM), inactives show at the top dose activity, negative = inhibition, actives largely listed as inhibitors. actives 0.53% (n = 400,000). AID 588579, 2011; also: % is scaled to controls: 0 for no effect and ±100 for the full control effect
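Fluorescent qHTS in 1536-well format: enzyme (10 nM) and compound sat 15 min at room temperature before 50 nM substrate (final) was added. Signal taken at 0 and 10 min; no-enzyme buffer wells were negative controls.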
Pol eta inh: qHTS for Inhibitors of Polymerase Eta; DNA polymerase eta (Homo sapiens), Q9Y253; actives 1.2% (n = 390,000); Potency, µM (doses to about 114 µM), without a hit: top-dose activity change, negative = inhibition, most hits filed as inhibitors; AID 588591, 2011; recombinant Pol eta, fluorescent DNA replication assay; also: % is scaled to controls: 0 for no effect and ±100 for the full control effect
Target sequence (Q9Y253 whole entry, looked up): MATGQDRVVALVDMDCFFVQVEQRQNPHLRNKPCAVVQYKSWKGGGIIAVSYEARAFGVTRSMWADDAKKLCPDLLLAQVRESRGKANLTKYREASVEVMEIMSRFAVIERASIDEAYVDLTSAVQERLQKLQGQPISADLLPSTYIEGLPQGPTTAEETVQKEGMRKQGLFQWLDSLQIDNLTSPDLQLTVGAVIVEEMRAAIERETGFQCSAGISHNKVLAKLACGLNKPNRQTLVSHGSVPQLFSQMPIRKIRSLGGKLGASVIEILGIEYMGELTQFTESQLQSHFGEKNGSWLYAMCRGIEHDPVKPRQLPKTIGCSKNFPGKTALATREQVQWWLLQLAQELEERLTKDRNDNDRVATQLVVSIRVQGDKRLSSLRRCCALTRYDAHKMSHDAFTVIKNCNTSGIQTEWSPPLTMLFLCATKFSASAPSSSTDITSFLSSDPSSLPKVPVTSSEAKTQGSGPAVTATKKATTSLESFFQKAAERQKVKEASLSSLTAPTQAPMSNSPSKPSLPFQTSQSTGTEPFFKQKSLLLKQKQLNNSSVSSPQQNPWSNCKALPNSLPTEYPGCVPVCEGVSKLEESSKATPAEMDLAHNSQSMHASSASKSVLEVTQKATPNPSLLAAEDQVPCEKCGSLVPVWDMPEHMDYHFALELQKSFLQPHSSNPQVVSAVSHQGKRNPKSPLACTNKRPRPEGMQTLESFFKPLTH
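Pol eta at 10 nM preincubated with compounds 15 min at room temperature; reaction started with fluorescent substrate (50 nM final) and read kinetically at 0 and 10 min.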
L3MBTL1 block: qHTS Assay for the Inhibitors of L3MBTL1 | Potency, µM (highest dose often 57.1 µM), without a hit: top-dose activity, negative = inhibition, usual class: inhibitors | actives 0.66% (n = 230,000) | AlphaScreen L3MBTL1–H3K9me1 peptide binding | Lethal(3)malignant brain tumor-like protein 1 (Homo sapiens), Q9Y468 | AID 485360, 2010; also: % is scaled to controls: 0 for no effect and ±100 for the full control effect; nearly all actives have a fitted effect of over 60% in size
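AlphaScreen assay: L3MBTL1 (50 nM final) was preincubated 30 min at room temperature with biotinylated H3(1-15)K9me1 peptide (75 nM final), then 30 min with library compounds; streptavidin donor and nickel chelate acceptor beads (10 ug/mL final) added, 30 min dark.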
* marks the source's active call; other numbers are inactive results; ? = inconclusive; nt = not tested or not shown; [ ] = another dose, or the depositor's remark. Hits are enriched below; roughly 2.4% of the tested compounds scored in any of these assays. Calls follow the shape of the dose curve; as a rule, active = well fitted curve in the direction sought with a large enough effect; inconclusive = small, poorly fitted or top-dose-only effect, or another doubt; inactive = no such curve, though single readings can be large; an effect the other way counts as inactive or inconclusive. Potency is read from the fitted curve at half-maximal effect.

SMILES	Pol beta inh	POLI inh	POLK inh	Pol eta inh	L3MBTL1 block
COC(=O)c1ccc(C2c3c(oc4ccc(C)cc4c3=O)C(=O)N2Cc2ccc3c(c2)OCO3)cc1 (configuration not stated)	2%	14%	-20%	-13%	nt
CCOC(=O)c1c(C)[nH]c(CCC(=O)Nc2cc(Cl)ccc2OC)c1C	0%	27%	-5%[60.1 µM]	-10%	nt
Cc1ccc2nc(-c3ccc(NC(=O)CSc4nccc(=O)[nH]4)cc3)sc2c1	35µM*	95%	-12%	-17%	0%
CCN1CCN(Cc2c(O)ccc3c2O/C(=C\C=C\c2ccccc2OC)C3=O)CC1	-23%	-5%	-12%	-22%	5%
COc1cc2[nH]c(=O)n(CCCC(=O)NCc3ccccc3)c(=O)c2cc1OC	35%	-17%	-7%	-10%	nt
CN(C)c1ccc(/C=C/c2ccnc3ccc(F)cc23)cc1	nt	-3%	0%	nt	nt
CCOc1ccc2noc3c2c1C(=O)c1ccccc1-3	17%	3%	14%	-15%	-12%
CCOc1cc(/C=C2/C(=N)N3C(=NC2=O)SN=C3S(=O)(=O)C(C)C)ccc1OC(=O)c1ccco1	-1%	4%	-10%	45µM*	nt
COc1ccc(S(=O)(=O)N(CCc2ccccc2)CC(=O)NCc2ccccc2)cc1OC	-9%	-8%	-5%	-2%	nt
O=C1CNC(=O)/C(=C/c2ccco2)N1	-15%	?	79µM*	-1%	35µM*
CCOC(=O)c1sc(NC(=O)C2CC=CCC2C(=O)O)nc1C (configuration not stated)	45µM*	?	-6%	79µM*	-15%[11.4 µM]
O=C(CSc1nc(NS(=O)(=O)c2ccccc2)cc(=O)[nH]1)Nc1ccc(F)cc1	25µM*	18µM*	50µM*	?	?
Cc1ccc(NC(=O)Cn2c(O)c(N=NC(N)=O)c3ccccc32)cc1	-4%	47%	4%	-21%	nt
Cc1cc(/C(N)=N/OC(=O)c2ccc(Cl)cc2)no1	?	7%	-6%	-11%	-14%
COc1cc(C)c(Cl)cc1S(=O)(=O)n1cnc2ccccc21	89µM*	9%	-19%	-12%	nt
CC(C)CCNC(=O)c1ccc2c(c1)NC(=O)C(CS(=O)(=O)Cc1cccc(Br)c1)N2 (configuration not stated)	10µM*	?	-11%	-19%	nt
O=C(c1ccc(Nc2nc3ccccc3n3nnnc23)cc1)N1CCN(c2ccc(F)cc2)CC1	-17%	8%	-19%	-15%	nt
CC(=O)N1CCc2cc(S(=O)(=O)CCC(=O)N3CCN(c4ccccc4)CC3)ccc21	1.3µM*	-17%	-9%	8%	nt
COc1ccc(-c2csc(NC(=O)c3ccccc3NS(=O)(=O)c3ccc(C)cc3)n2)cc1	?	32µM*	?	20µM*	-8%
Cn1c(C(=O)NCc2ccc(F)cc2)cc2cc(S(=O)(=O)N3CCCCC3)ccc21	2%	-9%	1%[60.1 µM]	-14%	nt
O=C(O)c1cc(NS(=O)(=O)c2ccc(NC3CCCCC3)c([N+](=O)[O-])c2)cc(C(=O)O)c1	3%	-23%	-41%	45µM*	-24%
N#C/C(=C(/O)CCl)c1nc2c(s1)CCc1ccccc1-2	?	?	-27%	35µM*	nt
CCOc1ccc(Br)cc1S(=O)(=O)Nc1cccc(-c2ccc(OC)nn2)c1	9%	-1%	-8%[60.1 µM]	-9%	nt
C(=N\Nc1nc2ccccc2s1)/c1cccs1	7%	-20%	0%	-9%	-15%
S=c1[nH]nc(-c2ccco2)n1/N=C/C=C/c1ccccc1	13%	8%	4%	-21%	-14%
O=C(COC(=O)c1ccc(NS(=O)(=O)c2cccs2)cc1)Nc1nc2c(F)c(F)c(F)cc2s1	28µM*	40µM*	?	20µM*	?
Cc1ccccc1CSc1nnc(NC(=O)Cc2cccs2)s1	22µM*	101%	-25%	?	?
